Our source for the PBM binding z-score values is the supplement of paper PMC6555819.

In the first assay the test system is PPARg DBDmut:RXRa IVT, anti-PPARg (DBD mutation: PPARg1 K132A/R137A, NR concentration 270 nM, RXRa partner concentration 90 nM). As to the kind of experiment: PBM binding z-score (relative to random genomic background probes); higher = stronger binding; sequences stand for … in GC…GCGATTGACAGCGTAGAATGAAGG
Summed up: (§1)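 Antibodies against each partner of ligand-free nuclear receptor dimers (one per run) detected binding on custom Agilent 4×180K protein-binding microarrays after 1 h incubation. The double-stranded probes had 34-nt variable regions carrying direct-repeat seeds, single-nucleotide variants, half-site ablations and random human genomic background sequences. Binding z-scores, from regression-normalized fluorescence, use the random background probes as reference.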
The sequence TGAATGAGGTTAAAGATCTGGGAACGTGGCGTCG returned a PBM binding z-score of 1.17.
Same read-out and setting: in the case of CTCGCAAGGTCGGTTGAGGTGAGTATACGGATAA it was -0.57.
Sequence CCACACAGGTGAAAGGTAACTCAGTCTGGTACGC registered a PBM binding z-score of 0.0609.
Still for that read-out and setting: in the case of CCTACTGCGCCAAGGTCATTGATCAGTCAAAGCA it was -0.442.
On the same count and under the same terms, in the case of TCTATTAGTTGAAGTGCAACCGACGAGTCCGTTT it was 0.956; in that of AGAACGAGGGCAATGAGTAGATAGCACGGGTGGC, 0.5.
TTGCCAAGGTGAAGGTCGTTGATCCCTCTGTAGA had a PBM binding z-score of -1.04.
The same measure, in the same setting: in the case of TCTAGTTGGTCACGGAGGTCACACACGACGGGTA it was 1.49.
As to ACAGACAGGTTAGTGAAGGTAACTCAGCTGGACG, the PBM binding z-score was 0.284.
In turn, GCGATTGGGGCAAAGCAGGTTACCATAAGGTTGG yielded a PBM binding z-score of -0.0926.
In the case of ATCTCTAGGTAAGACTCCGTTCAGTGAAGAACGC, the PBM binding z-score worked out at 0.571.
Take CCGACTGGGCCACGAAAGGTCATTGATTCAGTGA: the PBM binding z-score is -0.928.
Same read-out and setting: in the case of AATACAGGGTCATTGTAGGCCAGAGTACGCACAG it was 1.99.
Still for that read-out and setting: in the case of TTACCAAGGTGAGCTGAGGTCGTGGATCCAACTC it was -0.299; in that of TCTATTAGTTGATTAGGGCAACCGCAACAGCGGA, 0.83.
The same measure, in the same setting: in the case of AGTCAAAGTTCATCTAGGTAACCTAAGATATGCT it was 1.38; in that of TCAGACAGGTGAAGGTAACGCAGGTACGCAGTCG, 0.76.
As for AGAATGAGGTTATATGTAGATCAGGGAAGAAAGT, the PBM binding z-score worked out at 1.48.
The same measure, in the same setting: next, GCTCGGAGGACAAGGTCAGAGATTTGTCCGTAGA: -0.517; TCTGCTAGGTCAGTTGGTCAGGTAACGAGCTGCC: 0.0917; CCTCGGAGGACTACAGGAGGTCAGAGCTGCCAGA: -1.03.
The same measure, in the same setting: next, GGAACGACGGCAAGTTGATAGCAGAGTTTGATGG: -0.309; ATCTCTAGGTAAAGATAGTTCTGTGAATGCAAAT: 0.815.
Turning to CGTCCAGGGTCAGAGAGGTCAGTGAATGCCGAGT, the PBM binding z-score was -0.324.
Regarding TCTAGTTGGTCACGGAGGTCACACCCGACGGGTA, the PBM binding z-score came out at 1.28.
Still for that read-out and setting: in the case of TCATATAGGTAAATGCTAAGTGAAAGTCCGATCT it was 0.478; in that of TCTGCTAGGTCAGCTGGTCAGCTAACGAGCTGCC, -0.25; in that of CTACCAAGGTGAACAAGGGCGTTGATTACTATTC, -0.498.
Sequence AGTCAAAGTTCAAGACGAGGTAACGTAAAGCACG registered a PBM binding z-score of 1.37.
Still for that read-out and setting: in the case of GCTGCTAGGTCAGGTTGATCAGCTAACGGGTACG it was -1.1; in that of CCTTACGGGTCAAGGTTTTAGCACGGGTGGTACG, 0.173.
For the sequence TGAATGAGGTTATGAGATCAGGGAACGTTGCAAA, the PBM binding z-score was 0.285.
AGAACGAGGGCACGCTGAGTTCATAGCAGAGTAG yielded a PBM binding z-score of 0.826.
AGTCAAAGTTCACTAGGTAACCTAAGATTCAGCT showed a PBM binding z-score of 0.689.
On to GTACCAAGGTGAATAGGTCGTGGATGAGTAGGCG, for which the PBM binding z-score came to 0.27.
The same measure, in the same setting: in the case of CTCCAAAGGTCGTGCTCAGGTGAGTATACCAAAC it was -0.0777; in that of TGATATAGGTAAACAGGTGAAAGTCCGTAAGTTA, 1.01.
Same read-out and setting: next, TCTATTAGTAGATTAGGGCAACCGAAACAGCGGA: 0.69; CGTCCAAGGTCATAGGAGGTCAGTGAGGACAGAT: 1.02.
TCTCGGAGGACACGGAAGGTCAGAGCTCGACATC gave a PBM binding z-score of -0.462.

The next assay concerns PPARg DBDmut IVT, anti-PPARg (DBD mutation: PPARg1 K132A/R137A, NR concentration 270 nM). Described as above. In a few lines:
as §1
Regarding TGAATGAGGTTAAAGATCTGGGAACGTGGCGTCG, the PBM binding z-score is -0.223.
In turn, CTCGCAAGGTCGGTTGAGGTGAGTATACGGATAA registered a PBM binding z-score of -0.227.
On the same count and under the same terms, in the case of CCACACAGGTGAAAGGTAACTCAGTCTGGTACGC it was 0.1; in that of CCTACTGCGCCAAGGTCATTGATCAGTCAAAGCA, -0.653.
TCTATTAGTTGAAGTGCAACCGACGAGTCCGTTT had a PBM binding z-score of 1.
AGAACGAGGGCAATGAGTAGATAGCACGGGTGGC had a PBM binding z-score of -0.201.
Take TTGCCAAGGTGAAGGTCGTTGATCCCTCTGTAGA: the PBM binding z-score is -0.656.
Same read-out and setting: next, TCTAGTTGGTCACGGAGGTCACACACGACGGGTA: 1.18; ACAGACAGGTTAGTGAAGGTAACTCAGCTGGACG: 0.465.
On the same count and under the same terms, in the case of GCGATTGGGGCAAAGCAGGTTACCATAAGGTTGG it was -0.514; in that of ATCTCTAGGTAAGACTCCGTTCAGTGAAGAACGC, 0.804.
On the same count and under the same terms, in the case of CCGACTGGGCCACGAAAGGTCATTGATTCAGTGA it was -1.23; in that of AATACAGGGTCATTGTAGGCCAGAGTACGCACAG, 0.86; in that of TTACCAAGGTGAGCTGAGGTCGTGGATCCAACTC, -0.109.
TCTATTAGTTGATTAGGGCAACCGCAACAGCGGA registered a PBM binding z-score of 0.659.
Same read-out and setting: in the case of AGTCAAAGTTCATCTAGGTAACCTAAGATATGCT it was 1.29; in that of TCAGACAGGTGAAGGTAACGCAGGTACGCAGTCG, 0.126.
Still for that read-out and setting: next, AGAATGAGGTTATATGTAGATCAGGGAAGAAAGT: 1.02; GCTCGGAGGACAAGGTCAGAGATTTGTCCGTAGA: -0.427.
Consider TCTGCTAGGTCAGTTGGTCAGGTAACGAGCTGCC, for which the PBM binding z-score came to 0.385.
CCTCGGAGGACTACAGGAGGTCAGAGCTGCCAGA showed a PBM binding z-score of -2.28.
Turning to GGAACGACGGCAAGTTGATAGCAGAGTTTGATGG, the PBM binding z-score is -0.721.
The same measure, in the same setting: in the case of ATCTCTAGGTAAAGATAGTTCTGTGAATGCAAAT it was 1.19.
Same read-out and setting: next, CGTCCAGGGTCAGAGAGGTCAGTGAATGCCGAGT: -0.926; TCTAGTTGGTCACGGAGGTCACACCCGACGGGTA: 1.19; TCATATAGGTAAATGCTAAGTGAAAGTCCGATCT: 0.946.
The sequence TCTGCTAGGTCAGCTGGTCAGCTAACGAGCTGCC gave a PBM binding z-score of -0.593.
Sequence CTACCAAGGTGAACAAGGGCGTTGATTACTATTC gave a PBM binding z-score of 0.223.
The same measure, in the same setting: next, AGTCAAAGTTCAAGACGAGGTAACGTAAAGCACG: 1.3; GCTGCTAGGTCAGGTTGATCAGCTAACGGGTACG: -0.366.
For CCTTACGGGTCAAGGTTTTAGCACGGGTGGTACG, the PBM binding z-score was -0.72.
Sequence TGAATGAGGTTATGAGATCAGGGAACGTTGCAAA gave a PBM binding z-score of -0.0697.
Same read-out and setting: next, AGAACGAGGGCACGCTGAGTTCATAGCAGAGTAG: -0.0454.
The same measure, in the same setting: next, AGTCAAAGTTCACTAGGTAACCTAAGATTCAGCT: 0.943; GTACCAAGGTGAATAGGTCGTGGATGAGTAGGCG: -0.568; CTCCAAAGGTCGTGCTCAGGTGAGTATACCAAAC: -0.509.
Still for that read-out and setting: in the case of TGATATAGGTAAACAGGTGAAAGTCCGTAAGTTA it was 0.48.
Regarding TCTATTAGTAGATTAGGGCAACCGAAACAGCGGA, the PBM binding z-score was determined as 0.0955.
The same measure, in the same setting: next, CGTCCAAGGTCATAGGAGGTCAGTGAGGACAGAT: 0.649; TCTCGGAGGACACGGAAGGTCAGAGCTCGACATC: -0.403.
